Reference: PubChem BioAssay (NCI)
Compounds without any hit were thinned out: in the full panel of roughly 79,000, 15% have a hit. Active and inactive are the calls of the source. Rule as the data show it: active = growth inhibition above about 70%; inactive = the rest.

assay: NCI Yeast Anticancer Drug Screen. Data for the sgs1 mgt1 strain (AID 161);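 also: 0% = growth of cultures given vehicle only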; details: S. cerevisiae sgs1 mgt1 strain, at 5.0 µM (retest, dose inferred, filed as 0.5), stronger effect = higher value
Outline: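 Percent growth inhibition was derived by comparing compound-exposed mutant yeast with vehicle-exposed cultures. The strain carries alterations in DNA damage repair.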

| Compound | growth inhibition |
| --- | --- |
| O=C(c1ccc(Br)cc1)C1C(c2ccccc2)N1C1CCCCC1 (stereo not drawn) | -1% (inactive) |
| Cc1cccc2cc3ccccc3c[n+]12 | -12% (inactive) |
| Cc1ccc(P(=O)(c2ccc(C)cc2)c2ccc(C)cc2)cc1.Cc1ccc(P(=O)(c2ccc(C)cc2)c2ccc(C)cc2)cc1.[Cl][Sn]([Cl])([Cl])[Cl] | 2% (inactive) |
| c1ccc(P(CCP(c2ccccc2)c2ccccc2)CCP(c2ccccc2)c2ccccc2)cc1 | 92% (active) |
| O=[N+]([O-])c1cc2c([N+](=O)[O-])cccc2o1 | 19% (inactive) |
| O=C1CCC[N]1[Hg][N]1CCCC1=O | 99% (active) |
| Oc1c(Cl)c(Cl)c(Cl)c(Cl)c1Cl.[Cu+2] | 31% (inactive) |
| ClCCN(CCCl)c1ccc(C=NCCCCN=Cc2ccc(N(CCCl)CCCl)cc2)cc1 | 8% (inactive) |
| CC(C(=O)C1CCCCC1)[n+]1ccccc1 (stereo not drawn) | 0% (inactive) |
| CN(C)CC1CCCCC1=O (stereo not drawn) | -67% (inactive) |
| CSc1nncc(=O)[nH]1.[Hg] | 100% (active) |
| CNC(=O)N1CN(c2ccccc2)C2(CCN(CCCC(=O)c3ccc(F)cc3)CC2)C1=O | -3% (inactive) |
| O=C(OCc1ccccc1)C(C(Cl)c1ccccc1)N(Cc1ccccc1)Cc1ccccc1 (stereo not drawn) | -1% (inactive) |
| O=C1C=C(Cl)C(=O)C=C1Cl | 10% (inactive) |
| CC(=O)[O][Hg][c]1ccccc1N | 99% (active) |
| CCOP(=O)(Cc1cccc2ccccc12)OCC | 4% (inactive) |
| Nc1c(Cl)cccc1C(=O)O | 1% (inactive) |
| CC(=O)O[C@H]1CC[C@H]2[C@@H]3CCC4=CC(=O)CC[C@@H]4[C@H]3CC[C@]12C | -4% (inactive) |
| C1CC[N-]CC1.CC(=N\O)/C(C)=N/O.CC(=N\O)/C(C)=N/O.OC1[CH-]CCCC1.[Co+2] | 28% (inactive) |
| c1ccc(C(C(=Nc2ccc(Cc3ccc(N=C(C(c4ccccc4)c4ccccc4)N4CC4)cc3)cc2)N2CC2)c2ccccc2)cc1 | 5% (inactive) |

| Compound | growth inhibition |
| --- | --- |
| CCN(Cc1ccccc1)CC(O)c1ccc(Cl)c(Cl)c1 (stereo not drawn) | -2% (inactive) |
| CC(=O)OC1C(O)C(C)OC(OC2C(OC(=O)C3CCC4C(C3)OC3(CC(OC(=O)/C=C/c5ccccc5)C(C)CO3)C43CO3)OC(C)C(O)C2OC(C)=O)C1O (stereo not drawn) | -5% (inactive) |
| CCCCC(CC)CNP(=S)(NCC(CC)CCCC)NCC(CC)CCCC (stereo not drawn) | -4% (inactive) |
| Oc1c(-c2ccccc2)cc(-[n+]2c(-c3ccccc3)cc(-c3ccccc3)cc2-c2ccccc2)cc1-c1ccccc1 | 98% (active) |
| Cc1ccc([C@H]2N[C@@H]2c2ccccn2)cc1 | -5% (inactive) |
| CC[CH2][Sn]([CH2]CC)([CH2]CC)[CH2]CCBr | 99% (active) |
| O=[N+]([O-])c1cc(S(=O)(=O)F)ccc1S | -34% (inactive) |
| CCCCN(CCCC)CCc1ccc(OC(=O)c2ccc(N)cc2)cc1 | 46% (inactive) |
| Cc1ccc(C(=O)OC(C(=O)O)C(OC(=O)c2ccc(C)cc2)C(=O)O)cc1 (stereo not drawn) (tested in a mixture with another compound) | 28% (inactive) |
| N#C[S-].[Ce+3].c1ccc(-c2ccccn2)nc1.c1ccc(-c2ccccn2)nc1.c1ccc(-c2ccccn2)nc1 | 51% (inactive) |
| Nc1nc(N)c(-c2ccc(Cl)c(Cl)c2)c(CCc2ccc(CNC(=O)c3ccc(S(=O)(=O)F)cc3)cc2)n1 | 6% (inactive) |
| CC1C2C=CC1C(c1c3ccc(=O)c(O)c-3oc3c(O)c(O)ccc13)C2C(=O)O (stereo not drawn) | 2% (inactive) |
| O=C(O)CN(CCN(CC(=O)O)CC(=O)O)CC(=O)O | 11% (inactive) |
| O=S(=O)(F)c1ccc(Cl)cc1C[P+](c1ccccc1)(c1ccccc1)c1ccccc1 | 13% (inactive) |
| Oc1ccc2ccccc2c1O | 7% (inactive) |
| COC1=[C]([Hg][Br])C(OC)OC1OC (stereo not drawn) | 99% (active) |
| Nc1nc(CCl)cs1 | 1% (inactive) |
| CCC(C)N1CN(c2ccccc2)C2(CCN(CCCC3(c4ccc(F)cc4)OCCO3)CC2)C1=O (stereo not drawn) | -6% (inactive) |
| COc1ccc(NP(=S)(Nc2ccc(OC)cc2)c2ccccc2)cc1 | 6% (inactive) |

same assay, conditions: S. cerevisiae sgs1 mgt1 strain, at 50.0 µM (retest, dose inferred, filed as 5.0), stronger effect = higher value

| Compound | growth inhibition |
| --- | --- |
| O=C(c1ccc(Br)cc1)C1C(c2ccccc2)N1C1CCCCC1 (stereo not drawn) | 72% (active) |
| Cc1cccc2cc3ccccc3c[n+]12 | 79% (active) |
| Cc1ccc(P(=O)(c2ccc(C)cc2)c2ccc(C)cc2)cc1.Cc1ccc(P(=O)(c2ccc(C)cc2)c2ccc(C)cc2)cc1.[Cl][Sn]([Cl])([Cl])[Cl] | 6% (inactive) |
| c1ccc(P(CCP(c2ccccc2)c2ccccc2)CCP(c2ccccc2)c2ccccc2)cc1 | 92% (active) |
| O=[N+]([O-])c1cc2c([N+](=O)[O-])cccc2o1 | 99% (active) |
| O=C1CCC[N]1[Hg][N]1CCCC1=O | 99% (active) |
| Oc1c(Cl)c(Cl)c(Cl)c(Cl)c1Cl.[Cu+2] | 98% (active) |
| ClCCN(CCCl)c1ccc(C=NCCCCN=Cc2ccc(N(CCCl)CCCl)cc2)cc1 | 62% (inactive) |
| CC(C(=O)C1CCCCC1)[n+]1ccccc1 (stereo not drawn) | -2% (inactive) |
| CN(C)CC1CCCCC1=O (stereo not drawn) | -6% (inactive) |
| CSc1nncc(=O)[nH]1.[Hg] | 99% (active) |
| CNC(=O)N1CN(c2ccccc2)C2(CCN(CCCC(=O)c3ccc(F)cc3)CC2)C1=O | 40% (inactive) |
| O=C(OCc1ccccc1)C(C(Cl)c1ccccc1)N(Cc1ccccc1)Cc1ccccc1 (stereo not drawn) | 50% (inactive) |
| O=C1C=C(Cl)C(=O)C=C1Cl | 99% (active) |
| CC(=O)[O][Hg][c]1ccccc1N | 99% (active) |
| CCOP(=O)(Cc1cccc2ccccc12)OCC | 17% (inactive) |
| Nc1c(Cl)cccc1C(=O)O | 6% (inactive) |
| CC(=O)O[C@H]1CC[C@H]2[C@@H]3CCC4=CC(=O)CC[C@@H]4[C@H]3CC[C@]12C | 91% (active) |
| C1CC[N-]CC1.CC(=N\O)/C(C)=N/O.CC(=N\O)/C(C)=N/O.OC1[CH-]CCCC1.[Co+2] | 25% (inactive) |
| c1ccc(C(C(=Nc2ccc(Cc3ccc(N=C(C(c4ccccc4)c4ccccc4)N4CC4)cc3)cc2)N2CC2)c2ccccc2)cc1 | 70% (active) |

| Compound | growth inhibition |
| --- | --- |
| CCN(Cc1ccccc1)CC(O)c1ccc(Cl)c(Cl)c1 (stereo not drawn) | 99% (active) |
| CC(=O)OC1C(O)C(C)OC(OC2C(OC(=O)C3CCC4C(C3)OC3(CC(OC(=O)/C=C/c5ccccc5)C(C)CO3)C43CO3)OC(C)C(O)C2OC(C)=O)C1O (stereo not drawn) | 95% (active) |
| CCCCC(CC)CNP(=S)(NCC(CC)CCCC)NCC(CC)CCCC (stereo not drawn) | 27% (inactive) |
| Oc1c(-c2ccccc2)cc(-[n+]2c(-c3ccccc3)cc(-c3ccccc3)cc2-c2ccccc2)cc1-c1ccccc1 | 99% (active) |
| Cc1ccc([C@H]2N[C@@H]2c2ccccn2)cc1 | -12% (inactive) |
| CC[CH2][Sn]([CH2]CC)([CH2]CC)[CH2]CCBr | 100% (active) |
| O=[N+]([O-])c1cc(S(=O)(=O)F)ccc1S | 88% (active) |
| CCCCN(CCCC)CCc1ccc(OC(=O)c2ccc(N)cc2)cc1 | 90% (active) |
| Cc1ccc(C(=O)OC(C(=O)O)C(OC(=O)c2ccc(C)cc2)C(=O)O)cc1 (stereo not drawn) (tested in a mixture with another compound) | 70% (active) |
| N#C[S-].[Ce+3].c1ccc(-c2ccccn2)nc1.c1ccc(-c2ccccn2)nc1.c1ccc(-c2ccccn2)nc1 | 99% (active) |
| Nc1nc(N)c(-c2ccc(Cl)c(Cl)c2)c(CCc2ccc(CNC(=O)c3ccc(S(=O)(=O)F)cc3)cc2)n1 | 98% (active) |
| CC1C2C=CC1C(c1c3ccc(=O)c(O)c-3oc3c(O)c(O)ccc13)C2C(=O)O (stereo not drawn) | 33% (inactive) |
| O=C(O)CN(CCN(CC(=O)O)CC(=O)O)CC(=O)O | 74% (active) |
| O=S(=O)(F)c1ccc(Cl)cc1C[P+](c1ccccc1)(c1ccccc1)c1ccccc1 | 76% (active) |
| Oc1ccc2ccccc2c1O | 84% (active) |
| COC1=[C]([Hg][Br])C(OC)OC1OC (stereo not drawn) | 99% (active) |
| Nc1nc(CCl)cs1 | -3% (inactive) |
| CCC(C)N1CN(c2ccccc2)C2(CCN(CCCC3(c4ccc(F)cc4)OCCO3)CC2)C1=O (stereo not drawn) | 95% (active) |
| COc1ccc(NP(=S)(Nc2ccc(OC)cc2)c2ccccc2)cc1 | 65% (inactive) |
